Hit rate of the full screen: of about 5,500 compounds, about 2,000 (36%) were called active. Inconclusive results (about 18%) are left out. The list shows a part of the results. Values without a mark were called inactive. Cut-off read from the data, not from the text of the source: active = normalized growth mostly below about 0.91 (no sharp cut-off); inconclusive = no clear call, values can overlap the other calls; inactive = mostly above about 0.92.
Experiment: chemical genetic growth profiling, strain panel (AID 1159580);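 note: tested at 20 µM; growth read once vehicle control cultures reached saturation at 30 °C; 1 = growth at the plate median or of vehicle wells; lower values mean less growth of the strain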
Details: S. cerevisiae deletion strains, growth OD

SMILES: Cc1[nH]c2ccc(O)cc2c1CCN
- normalized growth (locus YAL040C, strain CLN3, stronger effect = lower value): 1
- normalized growth (locus YCL061C, strain MRC1 (second series), stronger effect = lower value): 1.01
- normalized growth (locus YDR363W, strain ESC2, stronger effect = lower value): 1.05
- normalized growth (locus YER002W, strain NOP16, stronger effect = lower value): 1
- normalized growth (locus YMR263W, strain SAP30, stronger effect = lower value): 1.01
- normalized growth (locus YNL153C, strain GIM3, stronger effect = lower value): 1.03
- normalized growth (locus YNL175C, strain NOP13, stronger effect = lower value): 1.01
- normalized growth (locus YNL197C, strain WHI3, stronger effect = lower value): 0.987
- normalized growth (locus YNL224C, strain SQS1, stronger effect = lower value): 0.996
- normalized growth (locus YNL322C, strain KRE1, stronger effect = lower value): 1.02
- normalized growth (locus YOR083W, strain WHI5 (second series), stronger effect = lower value): 0.999

SMILES: N/C(Cc1cccc2ccccc12)=N/OC(=O)c1ccc(Cl)cc1
- normalized growth (locus YAR019C, strain CDC15, stronger effect = lower value): 0.954
- normalized growth (locus YBL105C, strain PKC1, stronger effect = lower value): 0.952
- normalized growth (locus YBR135W, strain CKS1, stronger effect = lower value): 0.947
- normalized growth (locus YBR136W, strain MEC1, stronger effect = lower value): 0.93
- normalized growth (locus YBR160W, strain CDC28, stronger effect = lower value): 0.928
- normalized growth (locus YDL017W, strain CDC7, stronger effect = lower value): 0.949
- normalized growth (locus YDL028C, strain MPS1, stronger effect = lower value): 0.916
- normalized growth (locus YDL101C, strain DUN1, stronger effect = lower value): 0.961
- normalized growth (locus YDL108W, strain KIN28, stronger effect = lower value): 0.934
- normalized growth (locus YDL132W, strain cdc53, stronger effect = lower value): 0.951
- normalized growth (locus YDL214C, strain PRR2, stronger effect = lower value): 0.85
- normalized growth (locus YDR052C, strain DBF4, stronger effect = lower value): 0.967
- normalized growth (locus YDR054C, strain cdc34, stronger effect = lower value): 0.952
- normalized growth (locus YDR226W, strain ADK1, stronger effect = lower value): 0.954
- normalized growth (locus YDR477W, strain SNF1, stronger effect = lower value): 0.937
- normalized growth (locus YER123W, strain YCK3, stronger effect = lower value): 0.878
- normalized growth (locus YER133W, strain GLC7, stronger effect = lower value): 0.889
- normalized growth (locus YFL009W, strain cdc4, stronger effect = lower value): 0.938
- normalized growth (locus YFL029C, strain CAK1, stronger effect = lower value): 0.936
- normalized growth (locus YFR003C, strain YPI1, stronger effect = lower value): 0.955
- normalized growth (locus YFR019W, strain FAB1, stronger effect = lower value): 0.928
- normalized growth (locus YFR028C, strain CDC14, stronger effect = lower value): 0.956
- normalized growth (locus YGR040W, strain KSS1, stronger effect = lower value): 0.937
- normalized growth (locus YGR052W, strain FMP48, stronger effect = lower value): 0.941
- normalized growth (locus YGR092W, strain DBF2, stronger effect = lower value): 0.931
- normalized growth (locus YHR030C, strain SLT2, stronger effect = lower value): 0.666 (active)
- normalized growth (locus YHR079C, strain IRE1, stronger effect = lower value): 0.965
- normalized growth (locus YHR082C, strain KSP1, stronger effect = lower value): 0.953
- normalized growth (locus YHR205W, strain SCH9, stronger effect = lower value): 0.835
- normalized growth (locus YIL147C, strain SLN1, stronger effect = lower value): 0.94
- normalized growth (locus YJL095W, strain BCK1, stronger effect = lower value): 0.874
- normalized growth (locus YJL128C, strain PBS2, stronger effect = lower value): 0.935
- normalized growth (locus YJL157C, strain FAR1, stronger effect = lower value): 0.899
- normalized growth (locus YJR016C, strain ILV3, stronger effect = lower value): 0.962
- normalized growth (locus YJR066W, strain TOR1 (second series), stronger effect = lower value): 0.879
- normalized growth (locus YJR066W, strain TOR1, stronger effect = lower value): 0.847
- normalized growth (locus YKL048C, strain ELM1, stronger effect = lower value): 0.967
- normalized growth (locus YKL067W, strain YNK1, stronger effect = lower value): 0.846
- normalized growth (locus YKL101W, strain HSL1, stronger effect = lower value): 0.939
- normalized growth (locus YKL193C, strain SDS22, stronger effect = lower value): 0.978
- normalized growth (locus YKL203C, strain TOR2, stronger effect = lower value): 0.969
- normalized growth (locus YLR113W, strain HOG1, stronger effect = lower value): 0.858 (active)
- normalized growth (locus YLR133W, strain CKI1, stronger effect = lower value): 0.876
- normalized growth (locus YLR403W, strain SFP1, stronger effect = lower value): 0.919
- normalized growth (locus YML070W, strain DAK1, stronger effect = lower value): 0.892
- normalized growth (locus YMR001C, strain CDC5, stronger effect = lower value): 0.963
- normalized growth (locus YMR205C, strain PFK2 (second series), stronger effect = lower value): 0.872
- normalized growth (locus YMR277W, strain FCP1, stronger effect = lower value): 0.925
- normalized growth (locus YNL006W, strain LST8, stronger effect = lower value): 0.977
- normalized growth (locus YNL020C, strain ARK1, stronger effect = lower value): 0.909
- normalized growth (locus YNL161W, strain CBK1, stronger effect = lower value): 0.963
- normalized growth (locus YNL183C, strain NPR1, stronger effect = lower value): 0.92
- normalized growth (locus YNL207W, strain RIO2, stronger effect = lower value): 0.932
- normalized growth (locus YNL222W, strain SSU72, stronger effect = lower value): 0.95
- normalized growth (locus YNL307C, strain MCK1 (second series), stronger effect = lower value): 0.941
- normalized growth (locus YOL078W, strain AVO1, stronger effect = lower value): 0.943
- normalized growth (locus YOL136C, strain PFK27, stronger effect = lower value): 0.927
- normalized growth (locus YOR061W, strain CKA2, stronger effect = lower value): 0.892
- normalized growth (locus YOR119C, strain RIO1, stronger effect = lower value): 0.917
- normalized growth (locus YOR231W, strain MKK1, stronger effect = lower value): 0.926
- normalized growth (locus YOR329C, strain SCD5, stronger effect = lower value): 0.968
- normalized growth (locus YPL031C, strain PHO85, stronger effect = lower value): 0.915
- normalized growth (locus YPL153C, strain RAD53, stronger effect = lower value): 0.927
- normalized growth (locus YPL204W, strain HRR25, stronger effect = lower value): 0.922
- normalized growth (locus YPL209C, strain IPL1, stronger effect = lower value): 0.964
- normalized growth (locus YPL256C, strain CLN2, stronger effect = lower value): 0.888
- normalized growth (locus YPR025C, strain CCL1, stronger effect = lower value): 0.947
- normalized growth (locus YPR106W, strain ISR1, stronger effect = lower value): 0.986
- normalized growth (locus YPR111W, strain DBF20, stronger effect = lower value): 0.916
- normalized growth (strain NNK1, stronger effect = lower value): 0.948
- normalized growth (strain TSCII, stronger effect = lower value): 0.926

From PubChem BioAssay AID1159580 (chemical genetic matrix, 2015)
